mHTT-CaM PPI inh: inhibitors of human mutant huntingtin-calmodulin interaction | AID 1671202 | AlphaScreen His-mHTT/GST-CaM binding, luminescence | inhibition, % at 15 µM | P42858 | hit rate 3.6% among 190,000
Pf apPOL inh: Pf-apPOL DNA polymerase inhibition; Recombinant Pf-apPOL, molecular beacon fluorescence, 1.5 h; hit rate 0.25% among 210,000; inhibition, % at 10 µM
Of the large screens only hits and unclear results are named; the others gave an inactive call. Only a selection was taken, and hits are over-represented in it overall. No stated cut-off is given here; in the data, active means inhibition above about 50%; inactive means the rest.

O=C(c1ccc(Cl)cc1)c1cn[nH]c1-c1ccccc1O	mHTT-CaM PPI inh 95
COc1cc(/C=C2/SC(=N)NC2=O)ccc1OCc1ccccc1	none
COc1ccc(C2C(C(=O)N(C)c3ccc(Cl)cc3)CC(=O)N2c2ccc(OC)cc2)cc1 (configuration not stated)	mHTT-CaM PPI inh 87
O=C(Nc1nncs1)C1CC(=O)N(CCc2c[nH]c3ccc(Cl)cc23)C1 (configuration not stated)	none
CCN1Cc2nnn(Cc3ccc(C)cc3)c2-c2ccccc2S1(=O)=O	none
CC(C)CN1CCN(C(=O)c2ccc(-c3cccs3)nc2)CC1	none
CCCNC(=O)c1nnn(-c2ccccc2Cl)c1-c1cccnc1	none
Cc1[nH]nc(SCC(=O)Nc2c(F)cc(F)cc2Br)c1[N+](=O)[O-]	none
CCN1C=C(Cc2cccs2)C2=C(C1)C(c1cccs1)C(C#N)=C(N)O2 (configuration not stated)	mHTT-CaM PPI inh 72
COc1cc(C=C2Oc3cc(OC(=O)c4ccc(F)cc4)ccc3C2=O)cc(OC)c1OC	none
Cc1ccc(C(c2ccc(C)o2)c2cc([N+](=O)[O-])cc(Br)c2O)o1	mHTT-CaM PPI inh 65
CCn1cc(C(=O)Nc2cccc(O)c2)c(=O)c2ccc(C)nc21	none
CS(=O)(=O)N1Cc2ccccc2CC1C(=O)Nc1ccc2c(c1)OCCO2 (configuration not stated)	none
Cc1ccccc1C(=O)Nc1ccc(N2CCCC2)cc1	none
COc1ccc(-c2cc3nc(C)cc(Nc4ccc(C(N)=O)cc4)n3n2)cc1OC	none
O=C1C=CC(=O)C(c2cc(C(F)(F)F)ccc2Cl)=C1	mHTT-CaM PPI inh 60
Cc1ccccc1C1CCC2(CC1)CCN(CC[C@@H](O)c1ccccc1)C2=O (some centres not stated)	mHTT-CaM PPI inh 53
O=S1(=O)C=CC(Nc2cccc(C(F)(F)F)c2)C1 (configuration not stated)	none
O=[N+]([O-])c1ccc(SC2=NCCS2)c([N+](=O)[O-])c1	none (no result: mHTT-CaM PPI inh)
CC(C)c1ccc(/C=C/C(=O)Nc2nc3ccc(S(C)(=O)=O)cc3s2)cc1	none
Cc1ccc(N(C(=O)c2ccccc2)C2C=CS(=O)(=O)C2)cc1 (configuration not stated)	none
Cc1cc(C)n(Cc2ccc(F)c(F)c2)c1C(=O)NCc1ccccn1	none
Cc1ccc(C)c(S(=O)(=O)N2CCC(c3nc(C(=O)N4CCOCC4)c(C)o3)CC2)c1	none
O=C(C1CCCO1)N1CCN(c2nc(CN3CCCCC3)cs2)CC1 (configuration not stated)	none
Cc1ccccc1CNC(=O)C1(C)CCCN(S(=O)(=O)c2ccc(F)cc2)C1 (configuration not stated)	none
COc1ccccc1-c1nc(C2CCN(C(=O)c3ccc(F)c(Cl)c3)CC2)no1	mHTT-CaM PPI inh 92
Cc1ccc(C(=O)N/C(=C\c2ccco2)C(=O)N2CCN(c3ccccn3)CC2)cc1C	mHTT-CaM PPI inh 70
CC(Oc1ccccc1)C(=O)N[C@@H]1C(=O)N2[C@@H]1SC(C)(C)[C@@H]2C(=O)OCc1ccccc1 (some centres not stated)	none
CCn1cc(CN2CCN(C(=O)C3CCCNC3)CC2)ccc1=O (configuration not stated)	none
CCCn1cnnc1C1CCCN(C(=O)c2cccn2C)C1 (configuration not stated)	none
COc1cc(C=Nc2ccc(Nc3ccccc3)cc2)cc(OC)c1OC	mHTT-CaM PPI inh 76.0
CCSc1ccccc1C(=O)Nc1ccccc1-c1nc2ccccc2[nH]1	mHTT-CaM PPI inh 61
CC(=O)N1CCN(S(=O)(=O)c2ccc(N)cc2)CC1	none
Cn1c(COc2ccccc2)nn(CN2CCC3(CC2)OCCO3)c1=S	none (no result: Pf apPOL inh)
Cc1cc2[nH]c(C(=O)Nc3cccc(C)c3C)c(CN3CCOCC3)c2s1	mHTT-CaM PPI inh 53
Cc1ccc(C)c(N2CCN(Cc3cc4c(cc3[N+](=O)[O-])OCO4)CC2)c1	none
Oc1c(C(Nc2ccccn2)c2ccc(Br)cc2)ccc2cccnc12 (configuration not stated)	mHTT-CaM PPI inh 94.0
Cc1cccc(CNC(=O)c2nn(C)c3c2CN(C(=O)CC(C)C)CC3)c1	none
Cc1noc(C)c1Cn1ccc2ccn(C)c2c1=O	none
O=C(C[C@H]1C(=O)N(CCc2ccccc2)C[C@@H]1Cc1ccccc1)Nc1ccc(Br)cc1	none
O=C(c1ccccc1)N1CCCC(c2ccnc(Nc3cccc(F)c3)n2)C1 (configuration not stated)	mHTT-CaM PPI inh 72
O=C(Nc1c2c(nn1-c1ccc(F)cc1)CS(=O)C2)C1CCCC1 (configuration not stated)	none
Cc1cccc(Nc2nc(-c3ccc(C)c(C)c3)cs2)c1	mHTT-CaM PPI inh 55
COc1ccc(C2=CC(c3ccccc3)n3nc(CCCO)nc3N2)cc1 (configuration not stated)	none
O=C(CN1CCc2ccccc2C1C(=O)N1CCCCC1)NCc1ccc(Cl)cc1 (configuration not stated)	none
COc1ccc(-c2csc(Nc3ccc(C)c(Cl)c3)n2)cc1F	mHTT-CaM PPI inh 88
CC1Cc2cc(-c3cc(CC(=O)NCCC4=CCCCC4)no3)ccc2O1 (configuration not stated)	none
N#Cc1cnc2ccccc2c1N1CCC(C(=O)Nc2ccc(F)c(F)c2)CC1	none
COc1ccc(OC)c(NC(=O)CN(c2c(C)cccc2C)S(C)(=O)=O)c1	none
COc1ccc(CNC(=O)c2cccc(N3CCNC(c4ccccc4)C3)n2)c(OC)c1 (configuration not stated)	mHTT-CaM PPI inh 97
Cc1nc(SCC(=O)N2CCCC2)[nH]c(=O)c1C	none
N#Cc1c(N)nc(SCC(=O)c2ccc([N+](=O)[O-])cc2)c(C#N)c1-c1ccccc1	none
Cc1ccc(-c2nc3ncccc3o2)cc1NC(=O)COc1ccc(Cl)cc1	Pf apPOL inh 91
CCCC(=O)c1cc2c(cc1[N+](=O)[O-])OCCO2	none
O=C1c2cccc(N3CCOCC3)c2C(=O)c2cccc(Cl)c21	mHTT-CaM PPI inh 84
COc1ccc(-c2ccc([C@H]3[C@@H]4C=CCC[C@@]4(C)C(=O)N3Cc3ccccc3)c(F)c2)cc1OC	none
COc1cc(CNc2ccc3cn[nH]c3c2)ccc1O	none
Cc1ccccc1-c1cc2c(c3c1ccn3C)C1CCC2C1 (configuration not stated)	none
OCCN(Cc1ccccc1)CC(O)COc1cccc2ccccc12 (configuration not stated)	none
COc1ccc(C(=O)N2CCC(n3nc(-c4ccsc4)ccc3=O)CC2)cc1	mHTT-CaM PPI inh 98
COc1ccc(NC(=O)Cc2cn(C)c3ccccc23)cc1Cl	none
O=C(OCc1cn([C@H]2C[C@H](c3ccccc3)N(CC3CCCCC3)C[C@@H]2O)nn1)c1ccccc1	none
O=C(NCc1ccc2c(c1)OCO2)c1ccc(Cl)cc1[N+](=O)[O-]	none
COc1cc(-c2c(CCO)sc3ccccc23)cc(OC)c1OC	mHTT-CaM PPI inh 97
O=C1CCC[C@H]2C[C@H](NCc3ccco3)CC[C@]23CCCN13	none
Cc1c(N=c2scc(-c3ccc(Cl)cc3)n2Cc2ccco2)c(=O)n(-c2ccccc2)n1C	mHTT-CaM PPI inh 60
Cc1ccc(C(Nc2ccccn2)c2ccc3cccnc3c2O)cc1 (configuration not stated)	mHTT-CaM PPI inh 99.0
